Data: PubChem BioAssay
Activity calls are given as the source filed them.

Key:
[1] = molecular target: Albumin (Bos taurus) (UniProt P02769); assay: bovine serum albumin binders on microarray, profiling panel, artefact control for SMM control protein annotation, biochemical, small-molecule microarray, Alexa647 label, 635/667 nm fluorescence (AID 1118); conditions: BSA-A647 binding, fluorescence 635 nm, higher = more signal;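 further: score merges 667 nm emission intensity and signal-to-noise per printed compound spot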
[2] = small-molecule microarray binders of probe aXIP, primary screen, biochemical, NeuroSMM set, 635/667 nm fluorescence (AID 1119); conditions: higher = more signal, called active from +8 up or from −8 down;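 further: probe is the protein aXip251-270 applied at 1 µg/mL to compound-printed slides; binding of probe to printed compounds measured as 667 nm fluorescence plus signal to noise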
[3] = small-molecule binders of probe aNOTCH3, primary screen, biochemical, small-molecule microarray, 635/667 nm fluorescence (AID 1120); conditions: higher = more signal;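 further: probe is a biotin-tagged antibody raised against NOTCH3 rather than NOTCH3 protein; score merges spot fluorescence near 667 nm with spot signal to noise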
[4] = small-molecule binders of probe aNOTCH2, primary screen, biochemical, small-molecule microarray, 635/667 nm fluorescence (AID 1121); conditions: higher = more signal;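 further: score merges feature fluorescence read at 667 nm with its signal to noise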
[5] = molecular target: Carbonic anhydrase 2 (Homo sapiens) (UniProt P00918); assay: CAII small-molecule binders, profiling panel, biochemical, small-molecule microarray, Alexa647-labelled CAII (AID 1122); conditions: CAII-A647 binding fluorescence, higher = more signal
[6] = COS7 lysate on small-molecule microarray, probe aHis, 635 nm (AID 1123); conditions: COS7 cell lysate, fluorescence, higher = more signal;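 further: z-score combines 667nm fluorescence intensity with signal-to-noise per printed compound spot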
[7] = compound binding in COS7 lysate, probe aLAP1, primary screen, cell lysate, small-molecule microarray (AID 1124); conditions: probe aLAP1, fluorescence, higher = more signal;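 further: lysate comes from COS7 cells expressing LAP1 and is applied at 0.3 µg/mL; score merges spot fluorescence near 667 nm with signal-to-noise over triplicate slides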
[8] = test system: Sam68 (KHDRBS1); assay: Sam68 small-molecule binders, primary screen, biochemical, small-molecule microarray, 635 nm fluorescence (AID 1125); conditions: small-molecule microarray binding, higher = more signal;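 further: score merges 667 nm channel intensity with signal to noise over triplicate slides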
[9] = test system: Chordin-like protein 2 (CHRDL2); assay: CHRDL2 small-molecule binders, primary screen, biochemical, small-molecule microarray, 635 nm fluorescence (AID 1126); conditions: small-molecule microarray binding, fluorescence 635 nm; higher = more signal;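 further: printed compound slides probed with Chrdl2 protein at 4 µg/mL for 1 h at 4 C; score merges 667 nm emission intensity with signal to noise over three replicate slides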
[10] = molecular target: Concanavalin-A (Canavalia ensiformis) (UniProt P02866); assay: ConA small-molecule binders, primary screen, artefact control for SMM control protein annotation, biochemical, small-molecule microarray, Alexa647 label, 635 nm (AID 1127); conditions: ConA-A647 binding fluorescence, higher = more signal;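 further: z combines 667 nm emission intensity with signal-to-noise across three replicate slides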
[11] = anti-His antibody binders, primary screen, artefact control for SMM control protein annotation, biochemical, small-molecule microarray, 635 nm fluorescence (AID 1128); conditions: anti-His Alexa647 antibody binding, higher = more signal;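 further: score merges feature fluorescence with signal-to-noise for each printed compound spot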
[12] = test system: Human papillomavirus type 1a E7 protein (residues 1-88); assay: HPV1a E7 small-molecule binders, primary screen, biochemical, small-molecule microarray, residues 1-88, 635 nm (AID 1129); conditions: small-molecule microarray binding, fluorescence 635 nm; higher = more signal
[13] = molecular target: Focal adhesion kinase 1 (Homo sapiens) (UniProt Q05397); assay: small-molecule microarray binders of FAK, primary screen, biochemical, 635/667 nm fluorescence, BSA, DTT (AID 1130); conditions: PTK2 binding, 635 nm fluorescence, higher = more signal;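 further: composite of spot emission at 667 nm and signal to noise over triplicate slides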
[14] = test system: Fibrinogen (Alexa647-labelled); assay: fibrinogen binders on compound microarrays, profiling panel, artefact control for SMM control-protein annotation, biochemical, small-molecule microarray, 635/667 nm fluorescence (AID 1131); conditions: fibrinogen-A647 binding fluorescence, higher = more signal;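 further: z-score merges 667 nm fluorescence with per-spot signal-to-noise over triplicate slides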
[15] = molecular target: Follistatin (Homo sapiens) (UniProt P19883); assay: follistatin binders on small-molecule microarrays, primary screen, biochemical, small-molecule microarray, 635/667 nm fluorescence (AID 1132); conditions: FST binding, 635 nm fluorescence, higher = more signal
[16] = molecular target: Fibroblast growth factor 2 (Homo sapiens) (UniProt P09038); assay: FGF2 binders on small-molecule microarrays, primary screen, biochemical, small-molecule microarray, 635/667 nm fluorescence (AID 1133); conditions: small-molecule microarray binding, FGF2, fluorescence 635/667; higher = more signal
[17] = mitochondrial membrane potential change in A549 cells, profiling panel, cell-based, JC-1 fluorescence, basal, 24 h, 100 nL (AID 1138); conditions: higher = more signal;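 further: A549 lung adenocarcinoma cells under basal conditions with no added stimulus; test concentration not given here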
[18] = test system: Lefty1; assay: Lefty1 binders on small-molecule microarrays, primary screen, biochemical, small-molecule microarray, 635/667 nm fluorescence (AID 1139); conditions: small-molecule microarray binding, fluorescence 635/667; higher = more signal
[19] = test system: wheat germ agglutinin (Triticum aestivum), Alexa647-labelled; assay: wheat germ agglutinin binders on compound microarrays, profiling panel, artefact control for SMM control-protein annotation, biochemical, small-molecule microarray, 635/667 nm fluorescence (AID 1140); conditions: WGA-A647 binding, 635 nm fluorescence, higher = more signal;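 further: score merges 667 nm feature emission with signal to noise over triplicate slides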
[20] = molecular target: Luciferin 4-monooxygenase (Photinus pyralis) (UniProt P08659); assay: firefly luciferase enzyme inhibitors, primary screen, biochemical, luminescence, purified enzyme, 2006 set (AID 1141); conditions: SteadyGlo luminescence, 30 min, higher = more signal, called active from +8 up or from −8 down;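 further: cell-free assay with purified firefly luciferase at 100 ng per well in PBS; test concentration not given here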
Luciferin 4-monooxygenase (Photinus pyralis), sequence (P08659 whole entry, looked up): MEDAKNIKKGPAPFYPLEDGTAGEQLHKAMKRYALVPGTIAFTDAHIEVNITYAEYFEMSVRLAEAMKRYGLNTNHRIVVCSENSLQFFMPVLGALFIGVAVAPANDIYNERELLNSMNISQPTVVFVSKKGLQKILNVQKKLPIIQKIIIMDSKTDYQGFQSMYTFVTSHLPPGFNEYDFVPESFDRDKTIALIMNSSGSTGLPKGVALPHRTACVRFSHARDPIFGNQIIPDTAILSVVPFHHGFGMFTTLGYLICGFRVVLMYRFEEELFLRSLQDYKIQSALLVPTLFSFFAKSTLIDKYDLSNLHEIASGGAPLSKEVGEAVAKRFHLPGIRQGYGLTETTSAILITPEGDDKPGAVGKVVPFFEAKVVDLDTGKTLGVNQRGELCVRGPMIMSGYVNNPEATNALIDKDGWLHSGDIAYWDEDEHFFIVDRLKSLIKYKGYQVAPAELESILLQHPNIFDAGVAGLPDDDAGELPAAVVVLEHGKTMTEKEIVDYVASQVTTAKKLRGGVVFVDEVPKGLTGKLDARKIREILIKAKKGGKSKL

Albumin (Bos taurus), sequence (P02769 whole entry, looked up): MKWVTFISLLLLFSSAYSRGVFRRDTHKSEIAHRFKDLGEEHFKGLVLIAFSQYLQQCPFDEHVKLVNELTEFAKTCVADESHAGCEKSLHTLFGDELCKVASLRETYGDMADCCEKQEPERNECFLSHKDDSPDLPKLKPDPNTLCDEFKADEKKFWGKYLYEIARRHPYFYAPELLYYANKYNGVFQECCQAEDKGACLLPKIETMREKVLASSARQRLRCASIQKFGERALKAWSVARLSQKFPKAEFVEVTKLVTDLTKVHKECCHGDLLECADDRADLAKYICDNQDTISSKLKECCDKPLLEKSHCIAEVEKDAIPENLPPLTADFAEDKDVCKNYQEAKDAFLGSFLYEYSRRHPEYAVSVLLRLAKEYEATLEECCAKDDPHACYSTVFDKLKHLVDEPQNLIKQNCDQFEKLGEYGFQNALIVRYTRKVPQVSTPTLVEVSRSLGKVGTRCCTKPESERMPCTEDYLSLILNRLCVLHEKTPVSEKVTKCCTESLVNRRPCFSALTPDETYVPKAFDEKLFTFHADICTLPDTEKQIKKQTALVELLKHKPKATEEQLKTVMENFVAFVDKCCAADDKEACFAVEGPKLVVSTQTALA
Fibroblast growth factor 2 (Homo sapiens), sequence (P09038 whole entry, looked up): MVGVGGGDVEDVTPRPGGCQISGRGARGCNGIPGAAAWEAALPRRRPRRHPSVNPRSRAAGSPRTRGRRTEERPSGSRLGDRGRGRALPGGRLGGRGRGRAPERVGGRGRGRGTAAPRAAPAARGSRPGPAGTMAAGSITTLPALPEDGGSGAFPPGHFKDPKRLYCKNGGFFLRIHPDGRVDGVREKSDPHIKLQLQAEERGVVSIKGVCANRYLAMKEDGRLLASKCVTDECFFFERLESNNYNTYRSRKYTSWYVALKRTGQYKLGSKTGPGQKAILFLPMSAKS
Focal adhesion kinase 1 (Homo sapiens), sequence (Q05397 whole entry, looked up): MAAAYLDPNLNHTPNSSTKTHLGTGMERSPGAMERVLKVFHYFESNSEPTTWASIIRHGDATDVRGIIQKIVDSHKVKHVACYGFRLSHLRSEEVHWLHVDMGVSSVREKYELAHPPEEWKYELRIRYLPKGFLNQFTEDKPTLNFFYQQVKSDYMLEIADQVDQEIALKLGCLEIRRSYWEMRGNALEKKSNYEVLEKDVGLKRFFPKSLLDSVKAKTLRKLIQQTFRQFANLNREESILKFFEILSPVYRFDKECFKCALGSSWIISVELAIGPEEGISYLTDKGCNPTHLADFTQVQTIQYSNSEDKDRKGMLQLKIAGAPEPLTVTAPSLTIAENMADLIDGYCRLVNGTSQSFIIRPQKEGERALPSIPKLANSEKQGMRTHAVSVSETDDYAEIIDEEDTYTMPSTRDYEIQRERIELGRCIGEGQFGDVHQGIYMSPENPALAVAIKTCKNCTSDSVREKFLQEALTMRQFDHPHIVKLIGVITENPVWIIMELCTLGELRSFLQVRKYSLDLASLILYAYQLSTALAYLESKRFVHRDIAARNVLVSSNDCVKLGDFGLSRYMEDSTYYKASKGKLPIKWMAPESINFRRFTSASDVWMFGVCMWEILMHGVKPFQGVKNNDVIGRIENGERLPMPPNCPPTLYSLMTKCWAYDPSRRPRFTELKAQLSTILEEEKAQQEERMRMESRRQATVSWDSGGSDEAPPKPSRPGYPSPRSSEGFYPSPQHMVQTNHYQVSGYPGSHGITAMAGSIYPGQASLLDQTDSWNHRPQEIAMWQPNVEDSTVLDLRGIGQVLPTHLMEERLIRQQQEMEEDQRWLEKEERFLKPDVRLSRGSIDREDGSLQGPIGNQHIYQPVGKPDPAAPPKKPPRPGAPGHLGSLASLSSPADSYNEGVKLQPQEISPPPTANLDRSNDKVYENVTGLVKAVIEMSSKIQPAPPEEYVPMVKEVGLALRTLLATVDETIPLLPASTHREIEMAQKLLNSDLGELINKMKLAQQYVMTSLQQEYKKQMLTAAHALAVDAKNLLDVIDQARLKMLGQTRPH
Follistatin (Homo sapiens), sequence (P19883 whole entry, looked up): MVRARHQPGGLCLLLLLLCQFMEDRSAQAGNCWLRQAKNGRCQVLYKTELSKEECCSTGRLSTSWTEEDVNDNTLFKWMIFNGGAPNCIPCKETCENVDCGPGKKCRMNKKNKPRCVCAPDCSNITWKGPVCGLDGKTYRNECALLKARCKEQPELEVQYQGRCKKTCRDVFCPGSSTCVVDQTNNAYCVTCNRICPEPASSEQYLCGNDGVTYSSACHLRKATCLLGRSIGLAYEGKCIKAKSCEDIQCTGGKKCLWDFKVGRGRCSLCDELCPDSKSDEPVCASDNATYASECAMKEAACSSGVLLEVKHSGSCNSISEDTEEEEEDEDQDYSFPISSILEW
Concanavalin-A (Canavalia ensiformis), sequence (P02866 whole entry, looked up): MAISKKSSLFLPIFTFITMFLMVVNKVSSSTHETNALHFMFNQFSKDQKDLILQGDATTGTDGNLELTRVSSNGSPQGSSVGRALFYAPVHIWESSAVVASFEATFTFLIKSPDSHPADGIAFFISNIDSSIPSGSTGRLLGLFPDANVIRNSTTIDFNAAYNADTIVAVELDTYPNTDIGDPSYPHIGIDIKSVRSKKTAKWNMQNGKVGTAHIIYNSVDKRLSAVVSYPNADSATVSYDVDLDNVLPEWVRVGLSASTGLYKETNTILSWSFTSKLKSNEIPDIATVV

| SMILES | composite z-score [1] | composite Z-score [2] | composite z-score [3] | composite z-score [4] | composite z-score [5] | composite z-score [6] | composite z-score [7] | composite z-score [8] | composite z-score [9] | composite z-score [10] | composite z-score [11] | composite z-score [12] | composite z-score [13] | composite z-score [14] | composite z-score [15] | composite z-score [16] | z-score [17] | composite z-score [18] | composite z-score [19] | z-score [20] |
| --- | --- | --- | --- | --- | --- | --- | --- | --- | --- | --- | --- | --- | --- | --- | --- | --- | --- | --- | --- | --- |
| COc1ccc(O[C@H]2C=C[C@@H](c3ccccc3)O[C@@H]2COC(=O)NCc2cccc3ccccc23)cc1 | -0.194 | -0.341 (inactive) | -0.191 | -0.159 | -0.219 | -0.146 | -0.0544 | -0.0446 | 0.281 | 0.335 | -0.816 | -0.406 | -0.235 | -0.138 | -0.0584 | 0.353 | 1.07 | 0.0182 | -0.317 | 0.441 (inactive) |
| COC(=O)[C@H](C)NC(=O)CCC1CC(OC(=O)NCc2cccc3ccccc23)CC2(CCCC(COC(=O)NCCOc3ccccc3)O2)O1 (stereo not given in full) | 0.445 | -0.0662 (inactive) | -0.0694 | -0.161 | 0.295 | 1.17 | 0.106 | 1.23 | -0.254 | 1.09 | 0.334 | 1.12 | 0.549 | 0.793 | 0.145 | -0.142 | -0.333 | 0.318 | 0.502 | 1.32 (inactive) |
| C=CC[C@@H]1C=C[C@H](ON=C2C[C@@H](O)[C@@H](O)[C@@H]3[C@@H]4C(=O)N(CC)C(=O)[C@@H]4CC[C@@H]23)[C@@H](CO)O1 | -0.873 | -0.116 (inactive) | -0.16 | -0.237 | 0.452 | 0.429 | -0.289 | -0.444 | -0.0673 | -1.18 | -2.3 | -1.1 | 0.382 | -1.15 | -0.707 | 0.119 | -0.992 | 0.158 | -1.41 | 1.3 (inactive) |
| CCN1C(=O)[C@H]2[C@H]3[C@H](O)[C@H](O)CC(=NO[C@@H](C)c4cc(-c5c(C)cc(C)cc5C)no4)[C@@H]3CC[C@H]2C1=O | 0.581 | -0.0662 (inactive) | 0.051 | -0.0562 | 0.465 | 1.11 | 0.693 | 1.3 | 0.333 | 1.02 | -0.185 | 0.918 | 0.23 | 0.813 | 0.809 | 1.08 | 0.474 | 0.922 | 1.01 | 1.06 (inactive) |
| CCN1C(=O)[C@H]2[C@H]3[C@H](O)[C@H](O)CC(=NOCC(C)C)[C@H]3CC[C@H]2C1=O | -0.369 | -0.14 (inactive) | 0.108 | -0.204 | -0.15 | -0.302 | 0.0041 | 0.0597 | 0.843 | -0.238 | 0.341 | 0.551 | -0.0956 | -0.326 | 0.818 | 0.4 | -0.087 | 0.717 | -0.312 | 0.404 (inactive) |
